Hits are enriched below; roughly 4.1% of the tested compounds scored in any of these assays.
tim10-1 inh: inhibits growth of tim10-1 mutant yeast. S. cerevisiae tim10-1 ts strain growth, BacTiter-Glo, 24 h. inhibition, % at 20 µM. 330,000 compounds, 2.2% hits;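 active means inhibition of at least 40%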;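 further: mutant grown at 25 °C; 0% = DMSO wells with yeast and 100% = wells holding no yeast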
NLRP3 yeast inh: NALP3 inhibition in yeast | Yeast reconstituted NLRP3/ASC/caspase-1, beta-gal luminescence, 24 h | inhibition, % at 10 µM | 330,000 compounds, 0.39% hits | AID 2825;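 active means inhibition of 50% or more; inactive means inhibition below 50%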;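 further: plate controls were induced DMSO wells for no effect and uninduced yeast grown without galactose for full effect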
NALP1 inh: blocks the NALP1 inflammasome reconstituted in yeast | S. cerevisiae NALP1/ASC/caspase-1 growth, X-gal OD620, 72 h | inhibition, % at 10 µM | 280,000 compounds, 0.61% hits | AID 2071; in the data active means inhibition mostly above about 24%, no sharp cut-off; inactive means mostly below about 32%
TIM10 inh: inhibits growth of TIM10 yeast strain. S. cerevisiae TIM10 strain growth, BacTiter-Glo luminescence, 24 h. inhibition, % at 10 µM. 330,000 compounds, 1.4% hits;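 active means inhibition of 40% or more at the single tested concentration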;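 further: wild-type TIM10 isogenic control strain grown at permissive 25 °C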
tim23-1 inh: inhibits growth of tim23-1 mutant yeast; S. cerevisiae tim23-1 growth, BacTiter-Glo luminescence, 24 h; inhibition, % at 20 µM; 330,000 compounds, 1.3% hits; AID 463212;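 active means growth inhibition of the mutant yeast at or above 50%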;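 further: temperature-sensitive mutant grown at 25 °C; plate controls were DMSO-treated mutant yeast for no effect and medium wells lacking yeast for full effect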
PfHsp90 set2: growth inhibition of yeast expressing Plasmodium Hsp90; S. cerevisiae expressing PfHsp90, BacTiter-Glo ATP, 48 h; yeast lacking PDR1 and PDR3 efflux regulators; inhibition, % at 9.4 µM; 310,000 compounds, 0.32% hits;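 active means every replicate shows inhibition above about 80%, whatever the replicate mean, limit read from the data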;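 further: 0% = DMSO neutral controls and 100% = 20 µM radicicol positive controls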
tim10-1 conf: confirmation of tim10-1 mutant yeast growth inhibitors; 7,400 compounds, 56% hits; AID 463213; inhibition, % at 20 µM; shares compounds with tim10-1 inh; S. cerevisiae tim10-1 ts strain growth, BacTiter-Glo, 24 h;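 active means inhibition of yeast growth at or above a set limit in either of two repeat tests at 20 µM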;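 further: tim10-1 mutant grown at permissive 25 °C to find synthetic lethal compounds; 0% = DMSO yeast wells and 100% = medium wells without yeast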
tim10 confirm: TIM10 yeast growth inhibition, confirmed | shares compounds with TIM10 inh | S. cerevisiae tim10 strain growth, BacTiter-Glo luminescence, 24 h | inhibition, % at 10 µM | 4,600 compounds, 63% hits | AID 463215;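 active means inhibition of yeast growth at or above a set limit in either of two replicates at 10 µM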;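 further: this counterscreen used the strain with wild-type TIM10; 0% = yeast with DMSO and 100% = medium wells lacking yeast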
tim23-1 conf: tim23-1 yeast growth inhibition, confirmed | shares compounds with tim23-1 inh | S. cerevisiae tim23-1 growth, BacTiter-Glo luminescence, 24 h | 4,400 compounds, 83% hits | inhibition, % at 20 µM;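 active means inhibition above about 39% in either of two replicate wells at 20 µM, limit read from the data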;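 further: temperature-sensitive tim23-1 mutant grown at 25 °C; 0% = DMSO wells with yeast and 100% = medium wells without yeast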
Numbers without * were called inactive; / = not tested or not shown.

SMILES	tim10-1 inh	NLRP3 yeast inh	NALP1 inh	TIM10 inh	tim23-1 inh	PfHsp90 set2	tim10-1 conf	tim10 confirm	tim23-1 conf
COc1ccc(CCNC(=O)COC(=O)CSc2ccc(C(N)=O)cc2[N+](=O)[O-])cc1OC	/	/	/	/	/	17	/	/	/
O=C(NCc1cccc(Cl)c1)c1cnn2c1NC(c1ccco1)CC2C(F)(F)F (centres undefined)	26	20	-17	24	26	18	/	/	/
COc1ccc(N(C)C(=O)CN(C)S(=O)(=O)c2ccc3c(c2)c(=O)n(C)c(=O)n3C)c(OC)c1	18	10	5	2	10	3	/	/	/
COc1cccc(C(=O)O/N=C(\N)c2ccc(C)cc2)c1	57*	35	19	72*	69*	-17	41*	82*	71*
O=C(COC(=O)c1ccc([N+](=O)[O-])o1)Nc1cccc(S(=O)(=O)N2CCCCC2)c1	14	6	-12	16	-13	/	/	/	/
CC(=O)c1c(O)c2cccc3c2n(c1=O)CCC3	41*	18	2	17	54*	-2	30*	/	52*
NCCC(=O)NC[C@H]1O[C@@H](n2cnc3c(N)ncnc32)[C@H](O)[C@@H]1O	-4	/	/	-13	22	-9	/	/	/
Cc1c(N2C(=O)/C(=C/C3CC=CCC3)SC2=S)c(=O)n(-c2ccccc2)n1C (centres undefined)	48*	19	/	40	51*	/	35*	/	47*
CC(C)(O)c1cc2ccc(C#CCCN3C(=O)c4ccccc4C3=O)cc2c(=O)o1	4	13	/	-2	0	4	/	/	/
CCNc1c(NS(=O)(=O)c2ccc(Cl)s2)c(=O)oc2ccccc12	-13	3	11	-4	-9	-10	/	/	/
Cc1ccc(N2C(=O)C3Sc4[nH]c(=O)sc4C(c4ccccc4)C3C2=O)cc1 (centres undefined)	37	16	0	25	25	8	/	/	/
COc1cc(/C=C/C(=O)c2ccc(Cl)s2)cc(OC)c1O	62*	-2	57	43*	67*	-129	59*	44*	53*
Cc1cc2nc3ccc(N(C)C)cc3nc2cc1N	46*	14	/	70*	50*	10	58*	73*	41*
O=C(OCC(=O)N1CCN(C(=O)c2ccco2)CC1)c1cc(F)c(F)cc1Cl	21	20	/	-4	9	-9	/	/	/
COc1cc(CNC(=O)c2cc(C(=O)NCc3cc(OC)cc(OC)c3)n(C)n2)cc(OC)c1	6	17	/	-3	2	-2	/	/	/
O=C(O)C1CCCN1C(=O)NC1CCCCC1 (centres undefined)	-11	6	21	1	-7	8	/	/	/
CC(C)N(CC(=O)Nc1ccc(Cl)cc1C(F)(F)F)C(=O)CCl	47*	12	5	67*	55*	0	59*	56*	54*
Cc1cccc(N2CCN(S(=O)(=O)c3ccc(-c4ccc(=O)[nH]n4)o3)CC2)c1C	-4	8	4	5	-1	-8	/	/	/
O=c1c(Cl)c(Cl)cnn1Cc1nnc(-c2ccccc2Br)o1	63*	-22	-6	44*	78*	-1	67*	50*	77*
O=C(NC1=NCCS1)c1cc(-c2ccc(F)cc2)nc2ccccc12	50*	20	16	51*	59*	-5	51*	-8	60*
CC1CCN(C(=O)CSCC(=O)Nc2nc(-c3cccs3)cs2)CC1	43*	25	-75	31	54*	-44	27	/	49*
O=S1OCCN1c1ccccc1 (centres undefined)	-1	10	21	-2	9	-2	/	/	/
COc1ccc(O)c(-c2cc(-c3ccc(F)cc3)n[nH]2)c1	49*	-12	0	30	63*	-16	27	/	72*
COc1ccc(/C(N)=N/OC(=O)CCc2ccccc2)cc1	26	19	9	33	49	-12	/	/	/
Cc1ccc(Nc2nc(=O)c3cccnc3s2)c(Br)c1	47*	32	/	31	51*	17	36*	/	50*
SMILES	tim10-1 inh	NLRP3 yeast inh	NALP1 inh	TIM10 inh	tim23-1 inh	PfHsp90 set2	tim10-1 conf	tim10 confirm	tim23-1 conf
CCN1/C(=C/c2ccc3ccccc3[n+]2CC)C=Cc2ccccc21	74*	39	26	52*	85*	26	75*	20	67*
Cc1ccc(NC(=O)/C(C#N)=N/Nc2ccc(C(=O)O)cc2)c(C)c1	-4	19	/	12	17	-9	/	/	/
O=C(CC1CC2CCC1C2)OCC(=O)c1c[nH]c2ccccc12 (centres undefined)	42*	17	1	35	52*	1	26	/	68*
CC(C)Cn1c(SCC(=O)Nc2cc(Cl)c(Cl)cc2Cl)nc(O)cc1=O	12	26	/	2	19	/	/	/	/
CCn1ccc(C(=O)Nc2cccc(Cl)c2)n1	3	28	15	4	8	13	/	/	/
CC1CCCN(C(=O)CSCC(=O)Nc2nc(-c3cccs3)cs2)C1 (centres undefined)	37	22	-18	24	48	-21	/	/	/
Cc1cc(NC(=O)OC2CCCCC2)ccc1[N+](=O)[O-]	49*	28	-4	34	53*	-26	25	/	55*
CC1Cc2ccccc2N1C(=S)NC(=O)c1cccc(Br)c1 (centres undefined)	44*	10	11	59*	52*	-165	32*	5	58*
CCC1CCc2sc(C(=O)N3CCN(c4ccccn4)CC3)cc2C1 (centres undefined)	46*	25	18	31	56*	8	34*	/	56*
CC(=NC1CC1)c1c(-c2ccccc2)[nH]n(-c2nc3ccccc3s2)c1=O	53*	17	13	64*	53*	-15	56*	49*	52*
O=[N+]([O-])c1ccc(/C=N/NC(=S)Nc2ccccc2F)o1	56*	3	-2	43*	55*	-8	47*	-6	58*
Cc1cccc(NC(=O)c2ccco2)c1C	-22	-12	14	-9	-3	3	/	/	/
CCOc1ccc(NCc2nnc(SCc3ccc(Cl)cc3)n2-c2ccccc2)cc1	46*	14	28	47*	52*	7	42*	-24	56*
CCn1c(O)c(/C=C2\C=NN=C2c2ccccc2)sc1=S	51*	16	/	33	50*	11	32*	/	54*

Compound activity (PubChem BioAssay)
